In PubChem BioAssay (EPA / NIEHS):
Activity calls are given as the source filed them. How the source made its calls: active means hit-call score of the fitted dose curve at least 0.9, where 1 is the maximum; inactive means score below 0.9.

Tests used:
[1] = read-out: TIMP metallopeptidase inhibitor 2 (TIMP2), TIMP2 (gene 7077); experiment: BSK_KF3CT_TIMP2: BioMAP Diversity Plus: KF3CT Assay for TIMP metallopeptidase inhibitor 2 (TIMP2) Biomarker Activity (AID 2283071); details: primary human keratinocytes with fibroblasts; actives raise or lower the signal
Procedure, shortened: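 Chemicals were dosed onto human skin primary co-cultures of keratinocytes and foreskin fibroblasts, and TIMP-2 was measured by ELISA after 24 hours. Activity in either direction was fitted relative to DMSO.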

[2] = read-out: Transforming growth factor beta 1 (TGFb1), TGFB1 (gene 7040); experiment: BSK_KF3CT_TGFb1: BioMAP Diversity Plus: KF3CT Assay for Transforming growth factor beta 1 (TGFb1) Biomarker Activity (AID 2283072); details: primary human keratinocytes with fibroblasts; actives raise or lower the signal
Procedure, shortened: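 KF3CT co-culture (keratinocytes + fibroblasts), 24 h exposure → TGF-b1 ELISA → bidirectional fit, DMSO = baseline. Parallel SRB total-protein staining (0.1% SRB, 10% TCA fixation, 560 nm) for cytotoxicity.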

[3] = read-out: C-C motif chemokine 2 (Homo sapiens) (UniProt P13500); experiment: BSK_KF3CT_MCP1: BioMAP Diversity Plus: KF3CT Assay for Monocyte Chemoattractant Protein 1 (MCP1/CCL2) Biomarker Activity (AID 2283073); details: primary human keratinocytes with fibroblasts; actives raise or lower the signal
Procedure, shortened: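 ELISA read-out of MCP-1, 24 h post-dose, in primary human skin keratinocytes co-cultured with fibroblasts. Parallel SRB staining monitors cytotoxicity; changes fitted both directions relative to DMSO.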

[4] = read-out: Matrix Metallopeptidase 9 (MMP9), MMP9 (gene 4318); experiment: BSK_KF3CT_MMP9: BioMAP Diversity Plus: KF3CT Assay for Matrix Metallopeptidase 9 (MMP9) Biomarker Activity (AID 2283074); details: primary human keratinocytes with fibroblasts; actives raise or lower the signal
Procedure, shortened: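 ELISA read-out of MMP-9 at 24 h post-dosing in a co-culture of human skin keratinocytes and foreskin fibroblasts. Gain or loss of signal was fitted in both directions against DMSO.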

[5] = read-out: urokinase plasminogen activator (uPA), PLAU (gene 5328); experiment: BSK_KF3CT_uPA: BioMAP Diversity Plus: KF3CT Assay for urokinase plasminogen activator (uPA) Biomarker Activity (AID 2283075); details: primary human keratinocytes with fibroblasts; actives raise or lower the signal
Procedure, shortened: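 Skin co-culture (keratinocytes + foreskin fibroblasts), human primary; 24 h post-dose; uPA by ELISA; gain/loss fit vs DMSO baseline.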

CD40, CD40 (gene 958) [6] = experiment: BSK_LPS_CD40: BioMAP Diversity Plus: LPS Assay for CD40 Biomarker Activity (AID 2283076); details: primary human HUVEC with PBMC; actives raise or lower the signal
Procedure, shortened: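 In the LPS system of human endothelial cells with peripheral blood mononuclear cells, CD40 levels were read by ELISA 24 h post-treatment. Signal changes in either direction were fitted against the DMSO baseline, with parallel SRB protein staining.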

[7] = read-out: E-selectin (Homo sapiens) (UniProt P16581); experiment: BSK_LPS_Eselectin: BioMAP Diversity Plus: LPS Assay for Eselectin Biomarker Activity (AID 2283077); details: primary human HUVEC with PBMC; actives raise or lower the signal
Procedure, shortened: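 E-selectin ELISA on LPS-stimulated endothelial cell/PBMC co-cultures, read 24 h post-treatment; gains and losses fitted against DMSO. Parallel SRB staining (0.1% SRB after 10% TCA fixation, 560 nm) flags overt cytotoxicity.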

[8] = read-out: Interleukin-8 (IL8), CXCL8 (gene 3576); experiment: BSK_LPS_IL8: BioMAP Diversity Plus: LPS Assay for Interleukin-8 (IL8) Biomarker Activity (AID 2283078); details: primary human HUVEC with PBMC; actives raise or lower the signal
Procedure, shortened: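 ELISA read-out of IL-8 after 24 h chemical treatment of LPS-activated endothelial/PBMC human primary co-cultures. Changes either up or down relative to DMSO; overt cytotoxicity checked by sulforhodamine B staining in parallel wells.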

[9] = BSK_LPS_SRB: Viability Assessment in the BioMAP Diversity Plus: LPS Assay (AID 2283079); details: primary human HUVEC with PBMC;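 further: total protein by sulforhodamine B absorbance as a cytotoxicity measure; measured one day after compound addition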
Procedure, shortened: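 SRB viability endpoint: cells fixed with 10% TCA, stained with 0.1% SRB, read at 560 nm, 24 h post-dose. HUVEC/PBMC co-culture; signal change in either direction scored relative to DMSO.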

[10] = read-out: Interleukin-1 alpha (IL1a), IL1A (gene 3552); experiment: BSK_LPS_IL1a: BioMAP Diversity Plus: LPS Assay for Interleukin-1 alpha (IL1a) Biomarker Activity (AID 2283080); details: primary human HUVEC with PBMC; actives raise or lower the signal
Procedure, shortened: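 Readout is IL-1a level by ELISA, 24 h post-dose, fitted as gain or loss relative to DMSO. System: LPS-activated human primary co-culture of vascular endothelium and peripheral blood mononuclear cells, with parallel SRB total-protein cytotoxicity.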

[11] = read-out: Monocyte Chemoattractant Protein-1 (MCP1), CCL2 (gene 6347); experiment: BSK_LPS_MCP1: BioMAP Diversity Plus: LPS Assay for Monocyte Chemoattractant Protein-1 (MCP1) Biomarker Activity (AID 2283081); details: primary human HUVEC with PBMC; actives raise or lower the signal
Procedure, shortened: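 Secreted MCP-1 read by ELISA at 24 h post-dosing in an LPS-activated co-culture of endothelial cells with peripheral blood mononuclear cells. Fits run in both directions, DMSO as baseline; parallel SRB staining tracks overt cytotoxicity.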

[12] = BSK_LPS_PGE2: BioMAP Diversity Plus: LPS Assay for Prostaglandin E2 (PGE2) Biomarker Activity (AID 2283082); details: primary human HUVEC with PBMC; actives raise or lower the signal
Procedure, shortened: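 Compounds were added to the LPS co-culture of endothelium and PBMC, and PGE2 was measured by ELISA after 24 h. Responses in either direction were fitted with DMSO as baseline.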

[13] = read-out: Macrophage colony-stimulating factor (MCSF), CSF1 (gene 1435); experiment: BSK_LPS_MCSF: BioMAP Diversity Plus: LPS Assay for Macrophage colony-stimulating factor (MCSF) Biomarker Activity (AID 2283083); details: primary human HUVEC with PBMC; actives raise or lower the signal
Procedure, shortened: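 Bidirectional fitting against DMSO was applied to M-CSF levels read by ELISA at 24 h post-dose. The system pairs human umbilical vein endothelium with peripheral blood mononuclear cells; parallel SRB staining tracked cytotoxicity.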

[14] = read-out: Tissue Factor, F3 (gene 2152); experiment: BSK_LPS_TissueFactor: BioMAP Diversity Plus: LPS Assay for Tissue Factor Biomarker Activity (AID 2283084); details: primary human HUVEC with PBMC; actives raise or lower the signal
Procedure, shortened: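 Compound was added to an endothelial cell/PBMC co-culture, and after 24 h tissue factor (CD142) was read by ELISA. Gain or loss of signal was fitted against a DMSO baseline, and parallel SRB staining (560 nm) tracked overt cytotoxicity.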

[15] = read-out: Tumor necrosis factor (Homo sapiens) (UniProt P01375); experiment: BSK_LPS_TNFa: BioMAP Diversity Plus: LPS Assay for Tumour Necrosis Factor alpha (TNFa) Biomarker Activity (AID 2283085); details: primary human HUVEC with PBMC; actives raise or lower the signal
Procedure, shortened: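 Cells (umbilical vein endothelium plus peripheral blood mononuclear cells) were dosed with chemical, incubated 24 h, then TNFa was quantified by ELISA; values derive from bidirectional fitting with DMSO as baseline.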

[16] = read-out: Vascular cell adhesion molecule 1 (VCAM1), VCAM1 (gene 7412); experiment: BSK_LPS_VCAM1: BioMAP Diversity Plus: LPS Assay for Vascular cell adhesion molecule 1 (VCAM1) Biomarker Activity (AID 2283086); details: primary human HUVEC with PBMC; actives raise or lower the signal
Procedure, shortened: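 Cells are dosed in an LPS-stimulated endothelial/mononuclear co-culture and, after 24 h, VCAM-1 is quantified by ELISA. Activity in either direction is fitted relative to the DMSO negative control.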

CD38, CD38 (gene 952) = experiment: BSK_SAg_CD38: BioMAP Diversity Plus: SAg Assay for CD38 Biomarker Activity (AID 2283087); details: primary human HUVEC with PBMC; actives raise or lower the signal
Procedure, shortened: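 CD38 quantified by ELISA (fluorescence) in a superantigen-activated endothelial cell–PBMC co-culture at 24 h post-dose. Activity fitted in both directions relative to DMSO; parallel SRB and Alamar Blue cytotoxicity read-outs.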

CD40, CD40 (gene 958) [17] = experiment: BSK_SAg_CD40: BioMAP Diversity Plus: SAg Assay for CD40 Biomarker Activity (AID 2283088); details: primary human HUVEC with PBMC; actives raise or lower the signal
Procedure, shortened: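 CD40 is measured by fluorescence ELISA in an endothelial/PBMC primary human co-culture at 24 h post-dose. Fitting is bidirectional, DMSO baseline. Parallel SRB staining (560 nm) flags cytotoxicity.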

[18] = read-out: Monocyte Chemoattractant Protein-1 (MCP1), CCL2 (gene 6347); experiment: BSK_SAg_MCP1: BioMAP Diversity Plus: SAg Assay for Monocyte Chemoattractant Protein-1 (MCP1) Biomarker Activity (AID 2283090); details: primary human HUVEC with PBMC; actives raise or lower the signal
Procedure, shortened: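 Values derive from bidirectional fitting of ELISA-measured MCP1 against DMSO controls. Readings were taken 24 h after dosing human vascular endothelial cells co-cultured with peripheral blood mononuclear cells under superantigen stimulation.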

Measured: outcome

Tumor necrosis factor (Homo sapiens), sequence (P01375 whole entry, looked up): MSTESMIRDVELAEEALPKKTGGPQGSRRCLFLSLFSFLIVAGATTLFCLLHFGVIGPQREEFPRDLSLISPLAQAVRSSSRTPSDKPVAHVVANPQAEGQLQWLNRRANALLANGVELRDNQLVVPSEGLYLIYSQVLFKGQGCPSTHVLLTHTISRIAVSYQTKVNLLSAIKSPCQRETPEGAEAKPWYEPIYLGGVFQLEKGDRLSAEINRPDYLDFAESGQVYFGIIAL
E-selectin (Homo sapiens), sequence (P16581 whole entry, looked up): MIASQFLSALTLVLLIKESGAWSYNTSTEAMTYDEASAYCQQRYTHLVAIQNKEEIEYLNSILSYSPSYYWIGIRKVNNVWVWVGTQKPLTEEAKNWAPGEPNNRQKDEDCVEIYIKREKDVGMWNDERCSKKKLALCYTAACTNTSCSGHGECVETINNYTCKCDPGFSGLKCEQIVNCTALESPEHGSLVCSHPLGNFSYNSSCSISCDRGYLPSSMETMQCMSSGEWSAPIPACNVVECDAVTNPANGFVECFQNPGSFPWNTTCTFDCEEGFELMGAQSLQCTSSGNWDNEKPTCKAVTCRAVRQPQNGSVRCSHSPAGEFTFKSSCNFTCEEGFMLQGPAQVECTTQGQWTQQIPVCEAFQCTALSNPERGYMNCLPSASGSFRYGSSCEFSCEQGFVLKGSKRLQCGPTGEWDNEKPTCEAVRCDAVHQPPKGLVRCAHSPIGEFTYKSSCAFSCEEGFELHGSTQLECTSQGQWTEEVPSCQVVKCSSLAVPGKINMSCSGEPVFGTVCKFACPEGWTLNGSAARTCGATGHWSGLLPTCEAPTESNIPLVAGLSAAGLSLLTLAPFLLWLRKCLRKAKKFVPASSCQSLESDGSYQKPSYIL

Sc1ccccc1
inactive: all assays above

Cc1ccccc1[N+](=O)[O-]
not listed: [7]
inactive: all other assays above

O=C(N[C@H]1CN2CCC1CC2)c1cc2ccoc2cn1
not listed: [5] | [7] | [14]
inactive: all other assays above
